The structures appear in SMILES notation. Activity calls are given as the source filed them. The calls were made as follows: active = hit-call score of the fitted dose curve at least 0.9, where 1 is the maximum; inactive = score below 0.9.

Sequence of human Mitogen-Activated Protein Kinase 11 (MAPK 11), MAPK11 (gene 5600) (Q15759 whole entry, looked up): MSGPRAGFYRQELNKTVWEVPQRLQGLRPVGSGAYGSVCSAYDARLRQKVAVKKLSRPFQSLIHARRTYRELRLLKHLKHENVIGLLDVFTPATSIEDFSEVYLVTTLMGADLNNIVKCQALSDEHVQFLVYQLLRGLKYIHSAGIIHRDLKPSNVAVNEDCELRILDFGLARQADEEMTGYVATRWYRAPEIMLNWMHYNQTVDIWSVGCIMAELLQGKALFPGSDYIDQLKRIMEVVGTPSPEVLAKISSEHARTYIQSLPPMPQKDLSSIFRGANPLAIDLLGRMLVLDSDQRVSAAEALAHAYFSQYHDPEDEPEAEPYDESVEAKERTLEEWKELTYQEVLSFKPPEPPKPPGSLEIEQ

The target of this experiment is human Mitogen-Activated Protein Kinase 11 (MAPK 11), MAPK11 (gene 5600) (UniProt Q15759). Briefly: NVS_ENZ_hMAPK11: NovaScreen (NVS) Enzymatic Assay for human Mitogen-Activated Protein Kinase 11 (MAPK 11). The method, then:
NVS_ENZ_hMAPK11 is a biochemical, single-readout assay that uses extracted gene-proteins in a cell-free assay. Measurements were taken 0 hour after chemical dosing in a 384-well plate.NVS_ENZ_hMAPK11 is one of one assay component(s) measured or calculated from the NVS_ENZ_hMAPK11 assay. It is designed to make measurements of enzyme activity, a form of enzyme reporter, as detected with fluorescence intensity signals by Fluorescence and electrophoretic mobility shift technology.Data from the assay component NVS_ENZ_hMAPK11 was analyzed into 1 assay endpoint. This assay endpoint, NVS_ENZ_hMAPK11, was analyzed in the positive analysis fitting direction relative to DMSO as the negative control and baseline of activity. Using a type of enzyme reporter, loss-of-signal activity can be used to understand changes in the enzymatic activity as they relate to the gene MAPK11. Furthermore, this assay endpoint can be referred to as a primary readout, because this assay has produced multiple assay endpoints where this one serves a enzymatic activity function. To generalize the intended target to other relatable targets, this assay endpoint is annotated to the kinase intended target family, where the subfamily is serine/threonine kinase.
Binding assays used specific radioligands (tritiated, iodinated) with non-radioactive competitive displacement ligands in agonist or antagonist protocols (as indicated) and various reference compounds and inhibitors to titrate specific binding to receptors and transporters. Most enzyme assays (CYPs, kinases, phosphatases, proteases, HDACs) used recombinant protein and specific substrates (fluorescence mostly, some colorimetric and radioactive) and inhibitors, followed by a biochemical separation of substrate and product. All assays for the biochemical HTS were initially run in duplicate at a single concentration (10 uM for CYP450 assays and 25 uM for all others). Assay-chemical combinations meeting a pre-defined threshold (e.g., 30% inhibition and other criteria defined below) were then run in singleton concentration-response format with maximum concentration of 20 uM for CYPs and 50 uM for all others. Each assay was run with positive and negative controls, and concurrent controls on every plate. The follow-up (secondary) screen tested active chemical-pairs in concentration series, as well as a few additional assays not tested in the primary screen, some selected negative inactives, and several cases re-run in the concentration series for confirmatory purposes.
For `C#CCOC(=O)[C@@H](C)Oc1ccc(Oc2ncc(Cl)cc2F)cc1`, the molecule was classed as inactive. The same measure, in the same setting: then `CC(C)(c1ccc(O)cc1)c1ccc(O)cc1`, with “inactive”. For the molecule `S=C([S-])NCCNC(=S)[S-].[Mn+2]`, the AC50 (usually the midpoint of the concentration-response curve, whichever way the signal moves) was 24.4 µM (active). In the case of `S=C(S)NCCNC(=S)S.[Mn+2].[S-]C([S-])=NCCN=C([S-])[S-].[Zn+2]`, the AC50 is 16.6 µM (active). Turning to `CCCCC(CC)COC(=O)c1ccccc1C(=O)O` (stereo unspecified), the outcome was inactive.

In the case of `COCCO`, the result was inactive.

(Values after PubChem BioAssay AID2283174 (EPA ToxCast).)
